Measurements from PubChem BioAssay (NCI).
This is part of a sample that, as a whole, favours compounds with a hit. Of some 83,000 tested, about 20% had one in any assay.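 Assay: single dose, 48 h. Readout: percent growth (0 = no net growth; negative = cell death). Active: <10.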 The source made the active and inactive calls.

Assays:
Test in all cases: NCI-60 one-dose screen, 48 h (100 = growth as untreated, 0 = no growth, -100 = all killed)
Settings in all cases: 10 µM unless noted
[1] = test system: NCI-H23 lung
[2] = test system: NCI-H226 lung
[3] = test system: NCI-H322M lung
[4] = test system: HOP-62 NSCLC
[5] = test system: NCI-H460 lung
[6] = test system: HOP-92 NSCLC
[7] = test system: NCI-H522 lung
[8] = test system: A549/ATCC NSCLC
[9] = test system: 786-0 renal
[10] = test system: COLO 205 colon
[11] = test system: DU-145 prostate
[12] = test system: K-562 leukemia
[13] = test system: MDA-MB-231 breast
[14] = test system: RXF 393 renal
[15] = test system: SF-268 CNS
[16] = test system: SF-295 CNS
[17] = test system: SF-539 CNS
[18] = test system: UACC-257 melanoma
[19] = test system: M14 melanoma
[20] = test system: MALME-3M melanoma

Row | Compound | growth [1] | growth [2] | growth [3] | growth [4] | growth [5] | growth [6] | growth [7] | growth [8] | growth [9] | growth [10] | growth [11] | growth [12] | growth [13] | growth [14] | growth [15] | growth [16] | growth [17] | growth [18] | growth [19] | growth [20]
1 | CC(=O)c1cccc(O)c1 | 96.6% (inactive) | 103% (inactive) | 106% (inactive) | 93% (inactive) | 105% (inactive) | 103% (inactive) | 88.9% (inactive) | 98.9% (inactive) | 96% (inactive) | 110% (inactive) | 105% (inactive) | 103% (inactive) | 104% (inactive) | 112% (inactive) | 97.1% (inactive) | 101% (inactive) | 98% (inactive) | 99.3% (inactive) | 99.6% (inactive) | –
2 | Nc1ncnc2c1ncn2C1OC(CO)C2OC21 (centres undefined) | 107% (inactive) | 93.8% (inactive) | 118% (inactive) | 96.6% (inactive) | 109% (inactive) | 102% (inactive) | 94.6% (inactive) | 102% (inactive) | 108% (inactive) | 107% (inactive) | 113% (inactive) | 104% (inactive) | 112% (inactive) | 103% (inactive) | 104% (inactive) | 106% (inactive) | 110% (inactive) | 98.6% (inactive) | 102% (inactive) | –
3 | C1=NCCc2ccccc21 | 93.8% (inactive) | 85.8% (inactive) | 105% (inactive) | 89.4% (inactive) | 103% (inactive) | 92.1% (inactive) | 114% (inactive) | 98.5% (inactive) | 103% (inactive) | 101% (inactive) | 111% (inactive) | 107% (inactive) | 99% (inactive) | 104% (inactive) | 95% (inactive) | 100% (inactive) | 96.5% (inactive) | 94.8% (inactive) | 94.2% (inactive) | –
4 | O=c1nc(Nc2cccc(Cl)c2)oc2cc(Cl)oc(=O)c12 | 64.5% (inactive) | 94.9% (inactive) | 108% (inactive) | 81.5% (inactive) | 98.8% (inactive) | 47.2% (inactive) | 26.2% (inactive) | 101% (inactive) | 85.2% (inactive) | 80.1% (inactive) | 113% (inactive) | 81.6% (inactive) | 50.9% (inactive) | 42.5% (inactive) | 66.9% (inactive) | – | 79.8% (inactive) | 87% (inactive) | 66.2% (inactive) | –
5 | COc1cc(OC)c(NC(=O)C(Sc2nc(C)cc(C)c2C#N)c2ccccc2)cc1Cl (centres undefined) | 96.6% (inactive) | 102% (inactive) | 106% (inactive) | 65.5% (inactive) | 110% (inactive) | 80.9% (inactive) | 82.1% (inactive) | 92.6% (inactive) | 73.6% (inactive) | 104% (inactive) | 102% (inactive) | 105% (inactive) | 106% (inactive) | 73.5% (inactive) | 85.9% (inactive) | – | 83.8% (inactive) | 114% (inactive) | 97.1% (inactive) | –
6 | O=C(OCc1ccccc1)n1nnc2ccccc21 | 115% (inactive) | 108% (inactive) | 105% (inactive) | 110% (inactive) | 109% (inactive) | 116% (inactive) | 100% (inactive) | 102% (inactive) | 98.7% (inactive) | 111% (inactive) | 112% (inactive) | 107% (inactive) | 96.6% (inactive) | 113% (inactive) | 104% (inactive) | 99.2% (inactive) | 105% (inactive) | 97.2% (inactive) | 98.7% (inactive) | –
7 | CCCCCC/C=C\CCCCCCCCCc1cc(O)cc(OC)c1O | 11.2% (inactive) | 24.2% (inactive) | 4.07% (active) | 21.8% (inactive) | 8.62% (active) | -45% (active) | -76.8% (active) | 16.8% (inactive) | 10.6% (inactive) | -65.3% (active) | 26% (inactive) | 7.81% (active) | -43.1% (active) | 22.7% (inactive) | 9.15% (active) | 2.68% (active) | -58.3% (active) | -4.96% (active) | 27.3% (inactive) | –
8 | COC1OC(C(COC(C)=O)OC(C)=O)C(OC(C)=O)C(OC(C)=O)C1OC(C)=O (centres undefined) | 112% (inactive) | 99.4% (inactive) | 115% (inactive) | 99.3% (inactive) | 112% (inactive) | 128% (inactive) | 103% (inactive) | 106% (inactive) | 107% (inactive) | 116% (inactive) | 115% (inactive) | 119% (inactive) | 126% (inactive) | 115% (inactive) | 113% (inactive) | – | 92% (inactive) | 110% (inactive) | 106% (inactive) | –
9 | CC(=O)NNC(=S)/N=C\C(C(=O)c1ccccc1)=C(/O)c1ccccc1 | 90.1% (inactive) | 96.2% (inactive) | 94.1% (inactive) | 88.2% (inactive) | 110% (inactive) | 100% (inactive) | 86.3% (inactive) | 87.3% (inactive) | 99.8% (inactive) | 108% (inactive) | 108% (inactive) | 101% (inactive) | 89.6% (inactive) | 97.7% (inactive) | 99.2% (inactive) | 108% (inactive) | 101% (inactive) | 102% (inactive) | 103% (inactive) | –
10 | S=CN1CCCCC1 | 105% (inactive) | 98.1% (inactive) | 102% (inactive) | 108% (inactive) | 109% (inactive) | 103% (inactive) | 109% (inactive) | 91.8% (inactive) | 102% (inactive) | 121% (inactive) | 106% (inactive) | 101% (inactive) | 108% (inactive) | 102% (inactive) | 96.7% (inactive) | 96% (inactive) | 97.4% (inactive) | 91.8% (inactive) | 106% (inactive) | –
11 | CN(C)c1ccc(/C=C/C(=O)c2ccc(NC(N)=O)cc2)cc1 | 96.9% (inactive) | 104% (inactive) | 97% (inactive) | 94.1% (inactive) | 102% (inactive) | 103% (inactive) | 95.3% (inactive) | 84.5% (inactive) | 97.1% (inactive) | 112% (inactive) | 98.8% (inactive) | 64.6% (inactive) | – | 107% (inactive) | 99% (inactive) | 98.8% (inactive) | 81.1% (inactive) | 89.9% (inactive) | 86.8% (inactive) | 82.3% (inactive)
12 | COc1cccc(C(=O)NNC(=O)c2cccc3ccccc23)c1 | 107% (inactive) | 105% (inactive) | 122% (inactive) | 97.7% (inactive) | 117% (inactive) | 97.2% (inactive) | 102% (inactive) | 96% (inactive) | 104% (inactive) | 108% (inactive) | 117% (inactive) | 98.4% (inactive) | 110% (inactive) | 115% (inactive) | 110% (inactive) | 124% (inactive) | 114% (inactive) | 109% (inactive) | 107% (inactive) | –
13 | COc1ccc(-c2csc(NC(=O)Nc3nc(-c4ccc(OC)cc4)cs3)n2)cc1 | 66.8% (inactive) | 70.6% (inactive) | 90.1% (inactive) | 106% (inactive) | 84.7% (inactive) | 89% (inactive) | 92.5% (inactive) | 81.3% (inactive) | 97.8% (inactive) | 98.5% (inactive) | 72.8% (inactive) | 67.5% (inactive) | 92.9% (inactive) | 98.5% (inactive) | 81.9% (inactive) | 87.9% (inactive) | 90% (inactive) | 67.4% (inactive) | 83.6% (inactive) | –
14 | CC(=O)NNC(=S)N/C=C/c1c(C)ccc([N+](=O)[O-])c1[N+](=O)[O-] | 94.8% (inactive) | 110% (inactive) | 111% (inactive) | 103% (inactive) | 102% (inactive) | 100% (inactive) | 87.8% (inactive) | 102% (inactive) | 97.2% (inactive) | 101% (inactive) | 104% (inactive) | 102% (inactive) | 99.3% (inactive) | 105% (inactive) | 96.7% (inactive) | 103% (inactive) | 99.7% (inactive) | 99.6% (inactive) | 89.6% (inactive) | –
15 | CC(O)C(F)(F)C(F)(F)C(F)(F)F (centres undefined) | 111% (inactive) | 102% (inactive) | 114% (inactive) | 104% (inactive) | 110% (inactive) | 117% (inactive) | 93.8% (inactive) | 110% (inactive) | 102% (inactive) | 116% (inactive) | 119% (inactive) | 111% (inactive) | 118% (inactive) | 103% (inactive) | 115% (inactive) | – | 96.6% (inactive) | 107% (inactive) | 103% (inactive) | –
16 | N#C/C(=C\NC(=S)N=Nc1c(O)[nH]c2ccccc12)c1nc2ccccc2s1 | 94.7% (inactive) | 77.6% (inactive) | 101% (inactive) | 95.4% (inactive) | 97.4% (inactive) | 83.8% (inactive) | 82.9% (inactive) | 90.3% (inactive) | 94.8% (inactive) | 106% (inactive) | 113% (inactive) | 101% (inactive) | 87.9% (inactive) | 101% (inactive) | 102% (inactive) | 107% (inactive) | 103% (inactive) | 94.9% (inactive) | – | –
